Reference: PMC4336329 (PLoS ONE, 2015)
The whole screen tested about 310,000 compounds, of which about 14,000 (4.5%) showed an effect of 50% or more. The effect is printed as a negative number. For the sample, strong results were picked, then their nearest neighbours and some compounds at random.

Each compound was assayed against human ether-à-go-go-related gene (hERG) potassium channel (human, UniProt Q12809) (assay: primary screen, population patch clamp on CHO cells stably expressing hERG; higher = less effect of the substance).
human ether-à-go-go-related gene (hERG) potassium channel, sequence (Q12809 whole entry, looked up): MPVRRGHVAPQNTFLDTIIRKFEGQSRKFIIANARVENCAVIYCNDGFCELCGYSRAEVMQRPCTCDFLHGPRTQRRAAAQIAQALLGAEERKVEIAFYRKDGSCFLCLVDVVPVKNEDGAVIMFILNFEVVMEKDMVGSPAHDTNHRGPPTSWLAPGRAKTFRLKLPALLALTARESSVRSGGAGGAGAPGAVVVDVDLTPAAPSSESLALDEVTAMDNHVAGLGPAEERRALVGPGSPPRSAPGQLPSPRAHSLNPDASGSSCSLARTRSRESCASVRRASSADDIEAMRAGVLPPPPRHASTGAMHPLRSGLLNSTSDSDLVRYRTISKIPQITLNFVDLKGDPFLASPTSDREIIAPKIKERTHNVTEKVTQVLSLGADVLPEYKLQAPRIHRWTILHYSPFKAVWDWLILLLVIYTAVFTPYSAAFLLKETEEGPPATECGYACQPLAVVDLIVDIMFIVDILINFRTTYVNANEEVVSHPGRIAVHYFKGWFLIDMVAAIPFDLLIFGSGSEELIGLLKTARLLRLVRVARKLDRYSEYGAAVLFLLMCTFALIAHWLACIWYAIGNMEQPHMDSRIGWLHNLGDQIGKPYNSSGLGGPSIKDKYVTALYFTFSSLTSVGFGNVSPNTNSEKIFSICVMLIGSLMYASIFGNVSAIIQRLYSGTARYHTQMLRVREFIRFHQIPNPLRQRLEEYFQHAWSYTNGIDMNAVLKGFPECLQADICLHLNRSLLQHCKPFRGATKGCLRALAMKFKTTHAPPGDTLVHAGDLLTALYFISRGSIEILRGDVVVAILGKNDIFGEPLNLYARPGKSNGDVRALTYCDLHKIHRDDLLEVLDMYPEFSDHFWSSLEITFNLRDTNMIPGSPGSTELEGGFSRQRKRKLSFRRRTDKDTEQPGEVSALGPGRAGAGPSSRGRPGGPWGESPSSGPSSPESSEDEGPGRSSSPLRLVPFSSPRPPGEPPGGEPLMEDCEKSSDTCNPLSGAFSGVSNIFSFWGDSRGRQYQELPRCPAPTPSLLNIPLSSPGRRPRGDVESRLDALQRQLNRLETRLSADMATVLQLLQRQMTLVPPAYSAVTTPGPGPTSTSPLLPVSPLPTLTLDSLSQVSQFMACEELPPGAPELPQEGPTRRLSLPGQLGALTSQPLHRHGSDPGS
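Note: peak tail current of the secondary pulse compared with the same well before compound.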

SMILES	hERG current change (%, negative = inhibition) at 10uM [%]
Cc1ccccc1OCC(=O)N1CCCCCCC1	1.22
O=C(NCCC1CCCCN1S(=O)(=O)c1cccs1)C(=O)Nc1cccc(F)c1 (stereo not shown)	-50.1
Fc1ccc(OCCOCCN2CCNCC2)cc1.O=C(O)C(=O)O	6.98
Cc1ccc(S(=O)(=O)N2CCOCC2)cc1C(=O)OCC(=O)c1ccc(Br)cc1	14.7
C=CCc1c(C)nc(-c2ccccc2)nc1N/N=C(\C)c1ccc(N)cc1	-0.357
Fc1ccccc1CCNCc1ccccc1	5.42
CC(C)(C)c1nc2ccc(NS(=O)(=O)c3ccc(F)c(F)c3F)cc2[nH]1	10.6
CN(Cc1ccccn1)C(=O)C1CCC(=O)N(CCc2ccc(Cl)cc2)C1 (stereo not shown)	-53.1
CCc1ccc(OCC(=O)NNC(=O)C2CCN(c3ncnc4sc(C)c(C)c34)CC2)cc1	-45.3
CSc1nc2c(ccc3ccccc32)o1	12.9
CCn1c(-c2cccs2)nc2ccccc21	-11.4
CCOC(=O)CNC(=S)N(CCCN1CCCCCC1)Cc1cccs1	-65.8
COc1ccccc1/C=C1\C(=O)Nc2ccccc21	2.99
CCOc1ccc(NC(=O)Nc2ccon2)cc1	16.7
O=C(NC(=O)c1ccccc1)NC1(C(F)(F)F)OCCO1	2.65
COc1ccc(-c2cc(N3C(=O)Nc4ccccc4N3O)n[nH]2)cc1OC	3.84
CCCN1C2CCCC1CC(NC(=O)c1ccc(C(C)(C)C)cc1)C2 (stereo not shown)	-37.1
COc1ccc(C(=O)NNC(=O)CN2CCC(n3nnc4cc(C(F)(F)F)ccc43)CC2)cc1	-10.4
CCOc1ccc(/C=N/NC(=O)NC23CC4CC(CC(C4)C2)C3)cc1O	-10.9
O=C(NC1CCCC1)C(=O)N(Cc1cccnc1)C(C(=O)NCC1CCCO1)c1ccco1 (stereo not shown)	38.2
Cc1ccc(Cn2c(SCCN3CCCCC3)nc3c2c(=O)n(C)c(=O)n3C)cc1	-75.4
CCn1c(COc2ccc3c(c2)CCCC3)nnc1SCC(=O)Nc1ccc(C(=O)OC)cc1	5.43
O=C1C=C(Nc2ccc(O)cc2)C(=O)c2ccccc21	4.35

SMILES	hERG current change (%, negative = inhibition) at 10uM [%]
Cl.OCCNCc1c(OCc2ccc(Cl)cc2)ccc2ccccc12	-77.4
CCOC(=O)C1CCCN(C(=O)CNC(=O)c2nn(-c3ccc(OC)c(Cl)c3)c(=O)c3ccccc23)C1 (stereo not shown)	-5.66
CS(=O)(=O)N(CC(=O)N1CCN(Cc2ccccc2)CC1)c1ccc2c(c1)OCCO2	-5.94
O=C(COc1ccc(/C=N/NC(=O)C(=O)N2CCCCC2)cc1)Nc1ccccc1Cl	15.9
O=[N+]([O-])c1ccc(Sc2n[nH]c(-c3ccncc3)n2)nc1	14.4
COc1cccc(CN(C)CC(=O)NCc2ccccc2Cl)c1OC	-7.66
COc1ccc(CNC(=O)CCSCc2cccc(Cl)c2)cc1	-17
Cc1sc2ncnc(Sc3nc4ccccc4s3)c2c1C	5.53
Oc1ccc(Nc2nnc(-c3ccc(O)cc3)c3ccccc23)cc1	24.3
COc1cc2c(cc1OC)-c1cc(NC3CC3)nc(=O)n1CC2	-24.8
O=C(CN1C(=O)S/C(=C\c2ccccc2Cl)C1=O)NCCCn1ccnc1	-44.5
COc1ccc(NC(=O)C2Cc3ccccc3O/C2=N\O)cc1 (stereo not shown)	13.8
Cc1nnc(C)c2c(C)n(-c3ccc(Cl)c(N)c3)c(C)c12	-45
Cc1ccccc1OCC(O)CN1CCN(CC(O)COc2ccccc2C)CC1 (stereo not shown)	-81.6
COc1ccc(NC(=O)CN(C)C(=O)c2cccc(S(=O)(=O)N3CCN(c4ccccc4)CC3)c2)cc1	-3.62
Cc1cc(-c2ccc(C)c(S(=O)(=O)NCC3CCN(Cc4cccc(F)c4)CC3)c2)on1	-39.1
CCc1ccc(CN2CCC(n3nccc3NC(=O)c3cccc(F)c3)CC2)cc1	-75.3
CCOC(=O)c1c(C)nc2c(c1-c1ccccc1)C(=O)CC(C)(C)C2	-16.8
CSc1nc2ccc(NS(=O)(=O)c3ccc(CNC(C)=O)cc3)cc2s1	-0.24
COc1ccccc1NC(=O)c1cc2c(=O)n(C)c3ccccc3c2n1C	1.19
COc1ccc(C(=O)C2CCCN(Cc3c[nH]c4ccccc34)C2)c(OC)c1 (stereo not shown)	-70.8
Cn1c(-c2ccccc2)cc2ccccc21	9.39
COc1ccc(C(=O)NC2CC2)cc1OC1CCN(Cc2cc(C)cc(C)c2)CC1	-70.2

SMILES	hERG current change (%, negative = inhibition) at 10uM [%]
Cn1cc(CN2CCCC(CNC(=O)c3ccc4c(c3)OCO4)C2)c2ccccc21 (stereo not shown)	-43.6
COCCN1C(=O)CC(NNC(=O)c2ccc(S(=O)(=O)N3CCCC3)cc2)C1=O (stereo not shown)	10
COCCCNc1ccnc2c(Cl)cccc12	-58.5
CCOc1ccc(NC(=O)Cn2sc3nc(C)cc(C)c3c2=O)cc1	4.94
Cc1ccc(-c2csc3nc4ccc(C(=O)NCCO)cc4c(=O)n23)cc1	12.1
O=C(CSc1nc(Nc2ccccc2)nc(N2CCOCC2)n1)N1CCc2ccccc21	-1.62
CCC(=O)N1CCN(c2ccc(Cl)cc2NC(=O)c2cccc([N+](=O)[O-])c2)CC1	-49.2
CN1CCN(c2nc(-c3ccc(Br)cc3)nnc2-c2ccccc2)CC1	-63.5
COc1ccc(/C=C2\C(=O)NC(=O)N(CCC3=CCCCC3)C2=O)c(OC)c1	24.6
COc1ccc(C(=O)NCCCSc2ccccc2)cc1F	8.32
CCOc1ccc(CC(=O)Nc2ccc(-c3ccc4nnc(C)n4n3)cc2)cc1	-40.4
CN(C(=O)COC(=O)CCC(=O)c1ccccc1)c1c(N)n(Cc2ccccc2)c(=O)[nH]c1=O	14.1
COc1ccc(N=C2SC(C(=O)N3CCN(c4ccccc4)CC3)CC(=O)N2C)cc1 (stereo not shown)	-13
CCCC1S/C(=N/N=C/c2ccc(C)cc2)N(Cc2ccc(OC)cc2)C1=O (stereo not shown)	9.81
O=C(COc1ccc(-n2cnnn2)cc1)Nc1cccc(Cl)c1Cl	16.8
COc1ccc(CCNc2nc(N3CCOCC3)nc(N3CCOCC3)n2)cc1OC	3.45
O=C(Nc1ccccc1N1CCN(c2ccccc2)CC1)c1cccc(F)c1	-8.05
CCCCCCCN1C2=NCCN2c2ccccc21.Cl	-79.6
CCOC(=O)C1C2C=CC3(CN(Cc4ccccc4)C(=O)C13)O2 (stereo not shown)	13.7
N#Cc1ccccc1OCC(=O)NNC(=O)c1ccncc1	9.65
O=C(c1ccco1)N1CCN(S(=O)(=O)c2cc(Cl)ccc2Cl)CC1	-21.5
COc1ccc(-c2cc(C3CCN(Cc4ccc([N+](=O)[O-])cc4)CC3)[nH]n2)cc1	-73
CCOc1cc(C(=O)OC(C)C(=O)Nc2ccc(S(N)(=O)=O)cc2)ccc1OCC(=O)N1CCOCC1 (stereo not shown)	-5.65

SMILES	hERG current change (%, negative = inhibition) at 10uM [%]
COc1ccc(CN2CCN(Cc3ccc(C(F)(F)F)cc3)CC2)c(OC)c1.O=C(O)C(=O)O	-74.1
Cc1ccc(S(=O)(=O)N2CCN(Cc3cc(=O)n4ccccc4n3)CC2)c(C)c1	-80.6
CCN1CCc2c(sc(NC(=O)c3ccc(C(=O)c4ccccc4)cc3)c2C(N)=O)C1.Cl	-55.4
COc1ccc(S(=O)(=O)Cc2ccc(C(=O)O)o2)cc1	21.8
COc1ccc(NC(=S)N2CCC(NC(=O)c3cccc(F)c3)CC2)cc1	-16.7
CC(=O)c1c(C(C)=O)c(C)n(Cc2ccc3c(c2)OCO3)c1C	-9.41
Cc1cc(C)c(NC(=O)C2CCCN2CCO)c(C)c1 (stereo not shown)	-14.5
O=C(NCC(c1ccco1)N1CCc2ccccc2C1)c1ccccc1Br (stereo not shown)	-37.5
COc1ccc2c(C)c(CC(=O)N3C[C@H]4C[C@@H](C3)c3cccc(=O)n3C4)c(=O)oc2c1	-32.4
O=C1N(Cc2cccnc2)C[C@@H]2C[C@@H](c3ccc(-c4ccccc4)cc3)N3CCC[C@@]123	-71.3
O=S(CC1CC1(Cl)Cl)CC1CC1(Cl)Cl (stereo not shown)	3.18
CC(C)CCNC(=O)C(c1ccncc1)N(C(=O)Cn1nnc(-c2ccc(F)cc2)n1)c1ccccc1F (stereo not shown)	-24.2
COc1ccc(OC)c(NC(=O)COC(=O)C2CCN(C(=O)c3ccc(Cl)cc3)CC2)c1	-71.1
CC(=O)NCCC(=O)N1CCCC(CNC(=O)c2ccc(-c3ccccc3)cc2)C1 (stereo not shown)	-0.511
COc1cccc(C(=O)Nc2cc(=O)n(C)c(=O)n2C)c1OC	13.1
CCOC(=O)c1c(C)[nH]c(C(=O)C(C)OC(=O)c2cnc(C)cn2)c1C (stereo not shown)	-0.804
Cl.O=[N+]([O-])c1ccc(OCC(O)CNC2CCCC2)cc1 (stereo not shown)	-76.2
Cc1ccc(S(=O)(=O)n2c(C)nc3cc(C)ccc32)cc1	-3.01
O=C(/C=C/c1ccc2c(c1)OCO2)c1cccnc1	-27.8
CCOC(=O)C1C(c2ccc(O)c(OCC)c2)NC(=S)NC1(O)C(F)(F)F (stereo not shown)	-12.5
CCOC(=O)[C@H]1[C@H]2COc3cc(OC)ccc3[C@@H]2N2C(=O)CN(Cc3ccccc3)C(=O)[C@@]12C	-8.34
CCN1CCN(C(=O)c2ccc(Cl)c(S(=O)(=O)N3CCOCC3)c2)CC1	-0.549
